Shown are actives, neighbours in structure and some others; about 3.9% of the full set was active somewhere.
TROY NFkB inh: inhibitors of TROY-driven NF-kB signaling, primary screen, Q293 LMP1-TROYcd cells, NF-kB luciferase, uHTS | Q293 LMP1-TROYcd NF-kB luciferase reporter, 4 h | inhibition, % at 10 µM | 360,000 compounds, 0.98% hits | AID 1347056, 2019;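 active = compounds whose plate-normalised and pattern-corrected inhibition of the luciferase reporter signal at the single screening dose is 50% or more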
HIF-2a inh: HIF-2a reporter inhibitors, primary screen, luminescence, 786-0 RCC cells. 360,000 compounds, 0.72% hits. 786-0 RCC cells HIF-2a reporter, luciferase luminescence, overnight. AID 624352, 2012. inhibition, % at 18.8 µM;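 active = inhibition of the luminescence signal of 40% or more relative to plate controls, in a single-dose primary screen at 18.75 µM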
HSP90 inh: HSP90 inhibitors, primary screen, cell lysate, luminescence. 290,000 compounds, 0.91% hits. AID 1789, 2009. inhibition, % at 5.6 µM. Rabbit reticulocyte lysate, luciferase refolding luminescence, 3 h;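 active = inhibition above the screen-wide mean plus 3 SD, computed separately per campaign, cut at about 16% in these data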;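 also: inhibitors lower the luminescence because luciferase stays unfolded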
TWEAK-Fn14 inh: inhibitors of TWEAK-Fn14 signaling, primary screen, luciferase reporter cells, uHTS. inhibition, % at 10 µM. 360,000 compounds, 2% hits. TWEAK-stimulated Fn14 reporter cells, luciferase luminescence, 8 h; in the data active = inhibition above about 50%
aSyn 5UTR inh: MLPCN primary screen, SNCA 5' untranslated region | alpha-synuclein 5'UTR reporter, inhibitor activity | inhibition, % (tested at 7.5 µM) | 300,000 compounds, 0.82% hits | AID 1813, 2009; in the data active = inhibition above about 60%;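 also: H4 neuroglioblastoma cells stably carrying SNCA 5'UTR luciferase fusion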
C8 TRAIL sens: viability loss with TRAIL in NB7+C8 cells, primary screen, TRAIL sensitizer project, cell-based, ATPlite luminescence; 360,000 compounds, 1% hits; AID 624354, 2012; inhibition (viability loss, TRAIL sensitization), % at 10 µM;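 active = compounds causing at least 50% loss of cell viability in the single-dose screen, relative to plate controls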
Each line names hits and unclear results; the compound was inactive in the other large screens.

CN(C)c1ccc(CC(=O)c2nc3ccccc3s2)cc1	TROY NFkB inh 76, TWEAK-Fn14 inh 78
CN(C)CC(=O)N[C@@H]1CC[C@@H](CCNS(=O)(=O)c2ccccc2)O[C@@H]1CO	none (no result: TROY NFkB inh, HSP90 inh, TWEAK-Fn14 inh, aSyn 5UTR inh)
CCCCn1c(NS(=O)(=O)c2ccc(C)cc2)c(S(=O)(=O)c2ccccc2)c2nc3ccccc3nc21	TROY NFkB inh 64, C8 TRAIL sens 78
COC(=O)[C@@]12C[C@@H](CC(=O)NCCCN3CCCC3=O)C(=O)N(CCc3ccc(OC)c(OC)c3)C1=CCC(C)(C)C2	none (no result: TROY NFkB inh, HSP90 inh, TWEAK-Fn14 inh, aSyn 5UTR inh)
CC(C)c1ccc(C(=O)NN2CCOCC2)cc1	none
O=C(Nc1cc([N+](=O)[O-])ccc1Cl)C(Sc1ccccc1)c1ccccc1 (stereo not drawn)	none
Cc1cccc(Nc2ccncc2S(N)(=O)=O)c1	TWEAK-Fn14 inh 70 (no result: HSP90 inh)
CCCC(=NCCc1c(C)[nH]c2ccccc12)C1=C(O)CC(c2ccccc2)CC1=O (stereo not drawn)	aSyn 5UTR inh 86
COc1ccc2nc(-c3ccccc3)[nH]c2c1	C8 TRAIL sens 51.2
Cc1c(P(=S)(c2ccccc2)c2ccccc2)[n+]2ccccc2n1CCc1ccccc1	C8 TRAIL sens 53 (no result: HSP90 inh, aSyn 5UTR inh)
O=C(COc1ccc2c(-c3ccccc3)cc(=O)oc2c1)NC1CCS(=O)(=O)C1 (stereo not drawn)	none (no result: HSP90 inh, aSyn 5UTR inh)
CCc1ccc(C2C(C(=O)O)c3ccccc3C(=O)N2C)cc1 (stereo not drawn)	none
COc1ccc(N(Cc2cc3cc(OC)ccc3[nH]c2=O)S(=O)(=O)c2ccc(NC(C)=O)cc2)cc1	aSyn 5UTR inh 93
C#CCCc1ccccc1/C=[N+](/C)[O-]	TWEAK-Fn14 inh 51 (no result: HSP90 inh, aSyn 5UTR inh)
CN(C)S(=O)(=O)c1ccc(Cl)c(NC(=O)COC(=O)CNS(=O)(=O)c2c(F)cccc2F)c1	none (no result: HSP90 inh, aSyn 5UTR inh)
CCOc1ccc(/C=C/C(=O)c2c(O)cc(C)oc2=O)cc1	C8 TRAIL sens 66
CCOC(=O)c1ccc(N2C(=O)CC(Sc3nc(C)cc(C)n3)C2=O)cc1 (stereo not drawn)	none
CCn1c2c(c3cc(Cl)ccc31)CCCC2=O	HSP90 inh 64.4
Cc1ccc(-c2nc(N)n(C(=O)c3cccnc3)n2)cc1	none
Cc1ccc(NC(=S)c2ccncc2)c(C)c1	none
O=C(CCCSc1nc2ccccc2s1)NCc1ccc2c(c1)OCO2	none
O=C(N/N=C/c1c(O)ccc2ccccc12)c1[nH]ncc1Br	aSyn 5UTR inh 106.0
c1ccc2c(c1)OCC(c1csc3ncnc(N4CCCCC4)c13)O2 (stereo not drawn)	TWEAK-Fn14 inh 50.5
Cc1cc(C(=O)N/N=C/c2cc(Br)cc(Br)c2OC(=O)c2cccc(F)c2)n[nH]1	aSyn 5UTR inh 70.0
COc1ccc(CNC(=O)c2ccc(N3CCC4(CC3)CC(c3ccc(Cl)cc3)=NO4)c(NC(=O)Cc3ccc(F)cc3)c2)cc1	none (no result: HSP90 inh, aSyn 5UTR inh)
CCN(CC)S(=O)(=O)c1cccc(NC(=O)CN2C(=O)NC3(CCOc4ccccc43)C2=O)c1 (stereo not drawn)	none (no result: HSP90 inh, aSyn 5UTR inh)
Fc1ccccc1-c1csc(=Nc2cccnc2)n1CCCn1ccnc1	TWEAK-Fn14 inh 55
Cc1cccc(-n2ncc3c(N4CCC(C)CC4)ncnc32)c1	C8 TRAIL sens 50.1
Cc1ccccc1NC(=O)C(=Cc1ccc(C(=O)O)cc1)C(=O)Nc1ccccc1C	HIF-2a inh 42, TWEAK-Fn14 inh 78
COc1ccc(/C=C/C(=O)NC(=S)NNC(=O)c2cnccn2)cc1	aSyn 5UTR inh 74.8
CCCCc1nc(N2CCN(C(=O)c3ccco3)CC2)c(C#N)c2c1CCCC2	TROY NFkB inh 68
OCCC1CN(Cc2ccc(Oc3ncccn3)cc2)CCN1Cc1ccc(F)c(F)c1 (stereo not drawn)	none
CC1(C)CC(=O)C(C(c2ccc3c(c2)OCO3)C2C(=O)CC(C)(C)CC2=O)C(=O)C1	none (no result: HSP90 inh, aSyn 5UTR inh)
COC(=O)N(C)C[C@@H]1OCc2cnnn2CCCC(=O)N([C@H](C)CO)C[C@H]1C	none (no result: HSP90 inh, aSyn 5UTR inh)
Cc1ccc(NC(=O)CSc2ncccn2)cc1S(=O)(=O)N1CCOCC1	none (no result: HSP90 inh, aSyn 5UTR inh)
COc1cc(C(=O)N/N=C/c2cccc(Oc3ccccc3)c2)ccc1O	none
COc1ccc(CNC(=S)NC2CCCC2)cc1	none
Cc1nn(-c2ccccc2)c(Cl)c1C1C(C#N)=C(N)Oc2c1c(C)nn2-c1ccccc1 (stereo not drawn)	none
N#Cc1ccc(NC(=O)Nc2ccc(Cl)cc2)cc1	TWEAK-Fn14 inh 63, C8 TRAIL sens 58

Screening results as filed in PubChem.
